# “And” between values parts separate entries of the source, which are not always exact repeats. Equal entries are not always repeated. Records with an inconclusive call do not appear. Entries that show only a call come without a potency. Some structures have more than one record in an assay (separate samples or runs), and their calls can disagree. The source made the active and inactive calls. Unless noted, calls come from the whole dose curve; as a rule, active = well fitted curve in the direction sought with a large enough effect in the repeat runs; inconclusive = weak or mixed curves; inactive = no such curve, though single readings can be large; an effect the other way counts as inactive or inconclusive.
# Experiments:
# [1] = qHTS assay to identify aromatase inhibitors - cell viability counter screen (AID 743084);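 note: cells stimulated with testosterone during compound exposure; nearly all actives have a fitted effect of over 55% in size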; note: potency is the fitted concentration of half-maximal effect
# [2] = target: Aryl hydrocarbon receptor (Homo sapiens) (UniProt P35869); assay: qHTS assay to identify small molecule that activate the aryl hydrocarbon receptor (AhR) signaling pathway (AID 743085); note: nearly all actives have a fitted effect of over 15% in size; note: potency is the fitted concentration of half-maximal effect;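 for activation: HG2L7.5c1 human HepG2 liver cells with stably integrated DRE-driven firefly reporter; series mostly up to about 70 µM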
# Procedure, shortened: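 HepG2 cells (HG2L7.5c1) stably carrying a firefly luciferase reporter driven by 20 dioxin responsive elements were exposed to compound for 24 h at 37C after a 5 h settling period; luminescence rise (ONE-Glo) indicated activation.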
# [3] = target: Peroxisome proliferator-activated receptor gamma (Homo sapiens) (UniProt P37231); assay: qHTS assay to identify small molecule agonists of the peroxisome proliferator-activated receptor gamma (PPARg) signaling pathway (AID 743094; active = well fitted activation curve with a large enough effect in the signal ratio in the repeat runs, not every such curve was filed as active; the % refers to the signal ratio; note: potency is the fitted concentration of half-maximal effect)
# Procedure, shortened: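 Agonist activity was taken from a beta-lactamase reporter (FRET substrate, 1 h at room temperature) in HEK293H cells carrying a PPARg UAS-bla construct. Compounds in DMSO were incubated 17 h at 37C after a 5 h cell pre-incubation.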
# [4] = target: Peroxisome proliferator-activated receptor gamma (Homo sapiens) (UniProt P37231); assay: qHTS assay to identify small molecule antagonists of the peroxisome proliferator-activated receptor gamma (PPARg) signaling pathway (AID 743191; calls by dose curve; note: series mostly up to about 63 µM; nearly all actives have a fitted effect of over 30% in size)
# Procedure, shortened: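 GeneBLAzer PPARg UAS-bla HEK293H cells carrying a UAS-driven beta-lactamase reporter were plated at 3000 cells/well, preincubated 5 h at 37C, then given compound for 17 h at 37C; LiveBLAzer B/G FRET substrate was read after 1 h at room temperature.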
# [5] = qHTS assay for small molecule agonists of the antioxidant response element (ARE) signaling pathway (AID 743202; active = well fitted activation curve with a large enough effect in the signal ratio in the repeat runs, not every such curve was filed as active; the % refers to the signal ratio)
# Procedure, shortened: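 Steps: seed ARE-bla HepG2 cells (2,000/well); incubate 5 h at 37 C; add compounds by pin tool; incubate 16 h at 37 C; add FRET substrate; read fluorescence after 2 h at RT.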
# [6] = qHTS assay for small molecule agonists of the antioxidant response element (ARE) signaling pathway - cell viability counter screen (AID 743203; calls by dose curve; note: nearly all actives have a fitted effect of over 55% in size; note: potency is the fitted concentration of half-maximal effect)
# Procedure, shortened: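 Viability counter screen: CellTiter-Glo luminescence, read after 30 min at room temperature, in ARE-bla HepG2 wells. Compound exposure lasted 16 h at 37C/5% CO2, following a 5 h pre-incubation of the cells after plating.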
# [7] = qHTS assay for small molecule activators of the heat shock response signaling pathway - cell viability counter screen (AID 743209); note: nearly all actives have a fitted effect of over 50% in size
# Procedure, shortened: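 Cytotoxicity counter screen run in the same wells as the heat-shock bla reporter assay: HeLa HSE-bla cells, 5 h compound exposure at 37 C, viability read by CellTiter-Glo luminescence.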
# [8] = qHTS assay to identify small molecule agonists of the peroxisome proliferator-activated receptor delta (PPARd) signaling pathway - cell viability counter screen (AID 743211); note: nearly all actives have a fitted effect of over 55% in size; note: potency is the fitted concentration of half-maximal effect
# Procedure, shortened: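 PPARd-bla HEK293H cells (UAS-beta-lactamase reporter) were treated with compounds for 17 h at 37 C. Viability was then read in the same wells by CellTiter-Glo luminescence after 30 min at room temperature.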
# [9] = target: Peroxisome proliferator-activated receptor delta (Homo sapiens) (UniProt Q03181); assay: qHTS assay to identify small molecule agonists of the peroxisome proliferator-activated receptor delta (PPARd) signaling pathway (AID 743212; calls by dose curve)
# Procedure, shortened: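 Cells expressing a UAS-driven beta-lactamase reporter (PPARd-bla HEK293H) were given test compounds after a 5 h settle and kept at 37 C. Reporter activity was then measured as FRET fluorescence using LiveBLAzer B/G substrate.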
# [10] = qHTS assay to identify small molecule antagonists of the peroxisome proliferator-activated receptor delta (PPARd) signaling pathway - cell viability counter screen (AID 743213); note: nearly all actives have a fitted effect of over 50% in size; note: potency is the fitted concentration of half-maximal effect
# Procedure, shortened: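 PPARd-bla HEK293H cells were treated with compounds plus agonist L165041 (300 nM final) for 17 h at 37 C. Viability was then read in the same wells by CellTiter-Glo luminescence after 30 min at room temperature.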
# [11] = qHTS assay to identify small molecule agonists of the farnesoid-X-receptor (FXR) signaling pathway - cell viability counter screen (AID 743218); note: nearly all actives have a fitted effect of over 45% in size; note: potency is the fitted concentration of half-maximal effect
# Procedure, shortened: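 Viability counter screen in the same wells: CellTiter-Glo luminescence, 30 min room-temperature incubation, measured after the beta-lactamase read. Cells were GeneBLAzer FXR-UAS-bla HEK 293T, compound-treated 16 h at 37C.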
# [12] = qHTS assay to identify small molecule antagonists of the farnesoid-X-receptor (FXR) signaling pathway - cell viability counter screen (AID 743221; active = well fitted cell-killing curve with a large enough effect in the repeat runs, not every such curve was filed as active; note: nearly all actives have a fitted effect of over 50% in size)
# Procedure, shortened: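 FXR-UAS-bla HEK 293T cells were treated with test compounds plus chenodeoxycholic acid (50 uM final) for 16 h at 37 C. Cell viability in the same wells was then read as CellTiter-Glo luminescence after 30 min at room temperature.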
# [13] = target: Vitamin D3 receptor (Homo sapiens) (UniProt P11473); assay: qHTS assay to identify small molecule agonists of the vitamin D receptor (VDR) signaling pathway (AID 743222; calls by dose curve)
# Procedure, shortened: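 Agonist mode, beta-lactamase reporter: fluorescence from LiveBLAzer B/G FRET substrate (2 h, room temperature) read after 16 h compound treatment at 37 C of VDR-bla cells, which were pre-incubated 4 h after seeding.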
# [14] = target: Vitamin D3 receptor (Homo sapiens) (UniProt P11473); assay: qHTS assay to identify small molecule antagonists of the vitamin D receptor (VDR) signaling pathway (AID 743223; active = well fitted inhibition curve with a large enough effect in the signal ratio in the repeat runs, not every such curve was filed as active; the % refers to the signal ratio)
# Procedure, shortened: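 VDR-bla cells were plated, incubated 4 h at 37C, then given compound and 1alpha,25-dihydroxyvitamin D3 (3 nM final). After 16 h at 37C, LiveBLAzer B/G FRET substrate was added for 2 h at room temperature and fluorescence read.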
# [15] = qHTS assay to identify small molecule that activate the aryl hydrocarbon receptor (AhR) signaling pathway - cell viability counter screen (AID 743086);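 note: HepG2 liver cells carrying the AhR DRE luciferase reporter; series mostly up to about 70 µM; nearly all actives have a fitted effect of over 45% in size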
# Procedure, shortened: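 HepG2-AhR-luc (HG2L7.5c1) cells, 4000/well, were preincubated 5 h at 37C, exposed to compound in qHTS format for 24 hr at 37C, then given CellTiter-Fluor for 30 min; viability was read as fluorescence in the reporter wells.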
# [16] = qHTS assay to identify small molecule antagonists of the peroxisome proliferator-activated receptor gamma (PPARg) signaling pathway - cell viability counter screen (AID 743194); note: nearly all actives have a fitted effect of over 55% in size; note: potency is the fitted concentration of half-maximal effect
# Procedure, shortened: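 PPARg-UAS-bla HEK293H cells were plated, rested 5 h at 37 C, then treated with compounds plus rosiglitazone (50 nM final) for 17 h at 37 C; viability was then read by CellTiter-Glo luminescence after 30 min at room temperature.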
# [17] = qHTS assay for small molecule activators of the heat shock response signaling pathway (AID 743210; active = well fitted activation curve with a large enough effect in the signal ratio in the repeat runs, with a control signal flat, not every such curve was filed as active; the % refers to the signal ratio;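 note: HeLa cells with beta-lactamase reporter driven by heat shock elements; series mostly up to about 63 µM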)
# Procedure, shortened: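 Activation of heat shock element-controlled beta-lactamase expression is measured in HeLa cells by LiveBLAzer FRET fluorescence, with compound exposure lasting 5 h at 37 C and substrate loading 2.5 h at room temperature.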
# [18] = target: Bile acid receptor (Homo sapiens) (UniProt Q96RI1); assay: qHTS assay to identify small molecule antagonists of the farnesoid-X-receptor (FXR) signaling pathway (AID 743217; active = well fitted inhibition curve with a large enough effect in the signal ratio in the repeat runs, not every such curve was filed as active; the % refers to the signal ratio)
# Procedure, shortened: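 Antagonist mode: chenodeoxycholic acid at 50 uM final stimulates a UAS-driven beta-lactamase reporter in HEK 293T FXR-bla cells during 16 h, 37C compound exposure. Read-out is FRET substrate fluorescence after 2 h at room temperature.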
# [19] = target: Bile acid receptor (Homo sapiens) (UniProt Q96RI1); assay: qHTS assay to identify small molecule agonists of the farnesoid-X-receptor (FXR) signaling pathway (AID 743220; active = well fitted activation curve with a large enough effect in the signal ratio in the repeat runs, not every such curve was filed as active; the % refers to the signal ratio)
# Procedure, shortened: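 FXR-UAS-bla HEK 293T cells carrying a UAS-driven beta-lactamase reporter were plated for 5 h at 37C/5% CO2, then exposed to DMSO-dissolved Tox21 10K compounds for 16 h at 37C. A LiveBLAzer B/G FRET substrate was loaded for 2 h at room temperature before fluorescence reading.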
# [20] = target: Peroxisome proliferator-activated receptor delta (Homo sapiens) (UniProt Q03181); assay: qHTS assay to identify small molecule antagonists of the peroxisome proliferator-activated receptor delta (PPARd) signaling pathway (AID 743215; active = well fitted inhibition curve with a large enough effect in the signal ratio in the repeat runs, not every such curve was filed as active; the % refers to the signal ratio;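 note: cells stimulated with agonist L165041 at 300 nM final during compound exposure; series mostly up to about 62 µM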)
# Procedure, shortened: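 Agonist L165041 (300 nM final) added with compound to PPARd-bla HEK293H UAS-bla reporter cells; 17 h incubation at 37 C. Read-out: LiveBLAzer FRET substrate, 2 h at room temperature, fluorescence intensity.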
# Aryl hydrocarbon receptor (Homo sapiens), sequence (P35869 whole entry, looked up): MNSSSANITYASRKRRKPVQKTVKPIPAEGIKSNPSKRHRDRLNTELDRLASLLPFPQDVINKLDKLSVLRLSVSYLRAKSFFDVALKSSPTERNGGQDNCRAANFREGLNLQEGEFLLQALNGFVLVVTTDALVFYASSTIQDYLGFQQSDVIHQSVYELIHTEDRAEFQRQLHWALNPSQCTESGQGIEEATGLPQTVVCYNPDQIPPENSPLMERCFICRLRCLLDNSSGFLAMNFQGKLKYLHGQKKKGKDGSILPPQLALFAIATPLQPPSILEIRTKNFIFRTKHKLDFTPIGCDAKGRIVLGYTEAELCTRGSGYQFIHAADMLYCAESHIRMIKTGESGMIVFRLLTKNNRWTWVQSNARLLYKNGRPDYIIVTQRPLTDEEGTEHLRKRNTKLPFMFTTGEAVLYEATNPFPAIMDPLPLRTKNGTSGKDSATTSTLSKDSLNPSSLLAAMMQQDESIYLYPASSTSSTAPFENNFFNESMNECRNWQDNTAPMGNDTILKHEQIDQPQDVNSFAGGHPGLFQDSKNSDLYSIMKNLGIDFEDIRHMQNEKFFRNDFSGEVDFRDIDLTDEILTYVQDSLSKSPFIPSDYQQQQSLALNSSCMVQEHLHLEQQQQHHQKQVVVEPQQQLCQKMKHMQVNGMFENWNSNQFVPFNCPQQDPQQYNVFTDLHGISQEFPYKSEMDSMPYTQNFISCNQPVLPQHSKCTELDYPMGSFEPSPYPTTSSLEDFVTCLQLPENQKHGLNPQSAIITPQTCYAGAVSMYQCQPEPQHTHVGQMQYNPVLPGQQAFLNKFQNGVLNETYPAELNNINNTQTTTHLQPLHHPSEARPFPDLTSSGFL
# Peroxisome proliferator-activated receptor gamma (Homo sapiens), sequence (P37231 whole entry, looked up): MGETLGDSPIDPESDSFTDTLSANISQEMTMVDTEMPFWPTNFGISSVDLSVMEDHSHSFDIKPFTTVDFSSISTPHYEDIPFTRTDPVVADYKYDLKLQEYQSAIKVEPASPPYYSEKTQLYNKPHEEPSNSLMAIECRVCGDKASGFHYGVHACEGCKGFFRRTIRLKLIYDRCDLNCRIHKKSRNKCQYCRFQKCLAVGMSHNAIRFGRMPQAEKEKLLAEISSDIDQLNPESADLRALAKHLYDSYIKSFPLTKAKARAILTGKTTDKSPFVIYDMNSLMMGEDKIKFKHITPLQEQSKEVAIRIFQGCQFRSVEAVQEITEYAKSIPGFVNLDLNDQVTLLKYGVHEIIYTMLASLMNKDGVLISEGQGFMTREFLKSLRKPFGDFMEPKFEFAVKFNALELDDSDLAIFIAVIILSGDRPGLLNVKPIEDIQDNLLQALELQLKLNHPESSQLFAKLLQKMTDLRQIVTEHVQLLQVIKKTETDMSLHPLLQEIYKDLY
# Vitamin D3 receptor (Homo sapiens), sequence (P11473 whole entry, looked up): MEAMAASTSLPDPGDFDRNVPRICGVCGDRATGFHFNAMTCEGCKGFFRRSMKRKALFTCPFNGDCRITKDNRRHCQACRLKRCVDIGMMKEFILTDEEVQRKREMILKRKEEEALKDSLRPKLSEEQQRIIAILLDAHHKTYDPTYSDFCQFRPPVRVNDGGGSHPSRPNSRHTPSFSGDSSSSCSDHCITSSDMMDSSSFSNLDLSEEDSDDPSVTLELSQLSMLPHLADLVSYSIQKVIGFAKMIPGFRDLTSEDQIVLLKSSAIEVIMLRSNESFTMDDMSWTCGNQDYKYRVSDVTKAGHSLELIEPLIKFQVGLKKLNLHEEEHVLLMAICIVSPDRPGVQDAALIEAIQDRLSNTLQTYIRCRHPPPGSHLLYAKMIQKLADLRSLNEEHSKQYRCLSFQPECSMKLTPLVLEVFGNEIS
# Bile acid receptor (Homo sapiens), sequence (Q96RI1 whole entry, looked up): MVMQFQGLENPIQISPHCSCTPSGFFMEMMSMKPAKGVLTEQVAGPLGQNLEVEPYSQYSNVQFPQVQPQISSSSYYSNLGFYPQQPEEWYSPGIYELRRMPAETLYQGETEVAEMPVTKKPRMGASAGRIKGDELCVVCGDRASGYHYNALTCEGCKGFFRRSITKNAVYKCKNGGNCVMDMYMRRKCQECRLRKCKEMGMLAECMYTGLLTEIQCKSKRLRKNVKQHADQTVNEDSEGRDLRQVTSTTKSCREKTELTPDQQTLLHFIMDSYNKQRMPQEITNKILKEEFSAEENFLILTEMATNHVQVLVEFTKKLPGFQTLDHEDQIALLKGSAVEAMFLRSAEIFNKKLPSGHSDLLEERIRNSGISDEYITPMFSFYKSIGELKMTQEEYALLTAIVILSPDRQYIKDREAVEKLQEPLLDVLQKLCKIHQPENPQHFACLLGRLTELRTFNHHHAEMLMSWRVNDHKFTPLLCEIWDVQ
# Peroxisome proliferator-activated receptor delta (Homo sapiens), sequence (Q03181 whole entry, looked up): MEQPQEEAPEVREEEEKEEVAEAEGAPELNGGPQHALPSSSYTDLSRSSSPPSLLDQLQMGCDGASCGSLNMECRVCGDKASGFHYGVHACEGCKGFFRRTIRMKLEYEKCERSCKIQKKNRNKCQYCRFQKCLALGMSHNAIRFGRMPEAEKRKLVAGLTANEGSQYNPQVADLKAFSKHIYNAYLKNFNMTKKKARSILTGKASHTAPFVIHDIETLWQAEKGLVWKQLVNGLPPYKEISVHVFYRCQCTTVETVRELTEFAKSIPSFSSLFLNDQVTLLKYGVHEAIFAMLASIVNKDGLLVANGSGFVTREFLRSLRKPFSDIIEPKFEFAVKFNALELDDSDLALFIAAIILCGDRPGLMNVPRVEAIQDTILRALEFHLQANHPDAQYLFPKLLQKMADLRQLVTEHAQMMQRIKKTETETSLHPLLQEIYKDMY
compound,measurement,setting,value
Cc1cccc([N+](=O)[O-])c1C,Potency,[1],inactive
same,Potency,[2],inactive
same,Potency,[3],inactive
same,Potency,[4],inactive
same,Potency,[5],inactive
same,Potency,[6],inactive
same,Potency,[7],inactive
same,Potency,[8],inactive
same,outcome,[9],inactive
same,Potency,[10],inactive
same,Potency,[11],inactive
same,Potency,[12],inactive
same,outcome,[13],inactive
same,outcome,[14],inactive
CN(C)c1nc(N(C)C)nc(N(C)C)n1,Potency,[15],inactive
same,Potency,[16],inactive
same,Potency,[6],inactive
same,Potency,[7],inactive
same,Potency,[17],inactive
same,Potency,[8],inactive
same,outcome,[9],inactive
same,Potency,[10],inactive
same,Potency,[18],inactive
same,"viability change, negative = cytotoxic",[11],-6.22% [at 5.95 µM] (inactive)
same,outcome,[19],inactive
same,Potency,[12],inactive
same,outcome,[13],inactive
same,outcome,[14],inactive
c1ccc2cc(Nc3ccc(Nc4ccc5ccccc5c4)cc3)ccc2c1,Potency,[1],inactive
same,Potency,[2],30.8 µM (active) and 30.6 µM (active)
same,Potency,[3],22 µM (active)
same,Potency,[16],inactive
same,Potency,[5],inactive
same,Potency,[6],inactive
same,Potency,[7],inactive
same,Potency,[8],inactive
same,Potency,[10],inactive
same,Potency,[20],inactive
same,Potency,[18],inactive
same,Potency,[11],inactive
same,Potency,[12],inactive
same,outcome,[13],inactive
same,outcome,[14],inactive
Nc1ccc(Nc2ccccc2)cc1,Potency,[1],61.1 µM (active) and inactive
same,Potency,[2],inactive
same,Potency,[3],inactive
same,Potency,[4],inactive
same,Potency,[6],inactive
same,Potency,[7],inactive
same,Potency,[17],inactive
same,Potency,[8],inactive
same,Potency,[10],inactive
same,Potency,[11],inactive
same,Potency,[12],inactive
c1cc(N(CC2CO2)CC2CO2)ccc1OCC1CO1 (configuration not stated),Potency,[1],27.3 µM (active)
same,Potency,[2],inactive
same,Potency,[6],inactive
same,Potency,[10],inactive
same,Potency,[12],inactive
O=C(OCc1ccccc1)c1ccccc1O,Potency,[1],inactive
same,Potency,[2],inactive
same,Potency,[6],inactive
same,Potency,[7],inactive
same,Potency,[8],inactive
same,outcome,[9],inactive
same,Potency,[12],inactive
same,outcome,[13],inactive
same,outcome,[14],inactive
COC(=O)C1=C(C)NC(C)=C(C(=O)OCCN(C)Cc2ccccc2)C1c1cccc([N+](=O)[O-])c1 (configuration not stated),Potency,[1],21.1 µM (active) and 54.2 µM (active)
same,Potency,[2],inactive
same,Potency,[16],24.4 µM (active) and 33.5 µM (active)
same,Potency,[6],24.2 µM (active) and 26.6 µM (active)
same,Potency,[7],inactive
same,Potency,[8],24.4 µM (active) and 26.6 µM (active)
same,outcome,[9],inactive
same,Potency,[10],48.7 µM (active) and 26.6 µM (active)
same,Potency,[11],24.4 µM (active) and 29.8 µM (active)

# Source: PubChem BioAssay (Tox21)
